High-throughput results as filed in PubChem BioAssay.
LMNA splice mod = LMNA splicing modulation; HeLa LMNA splicing GFP/RFP minigene ratio, 48 h; Potency, µM (doses to about 46.1 µM), inactives show at the top dose ratio change, negative = inhibition, usual class: inhibitors; actives 0.01% (n = 200,000); active = well fitted inhibition curve with a large enough effect in the signal ratio, with a control signal flat, not every such curve was filed as active; inconclusive = small, poorly fitted or top-dose-only effect, or effect the other way, or a change in a side signal; the % refers to the signal ratio; note: potency is the fitted concentration of half-maximal effect
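Read-out is the ratio of GFP to DsRed2 object intensity, acquired by 488 nm laser-scanning cytometry on HeLa lamin A-EGFP minigene reporter cells. Compound incubation 48 hrs at 37 °C in Opti-MEM with 2% FBS; DMSO 0.5% final.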
HPGD block = HPGD (human) dehydrogenase inhibition | purified HPGD, NADH fluorescence kinetic, PGE2 substrate | actives 4.3% (n = 150,000) | Potency, µM, inactives show at the top dose activity change, negative = inhibition, usual class: inhibitors; note: potency is the fitted concentration of half-maximal effect
Target sequence (P15428 whole entry, looked up): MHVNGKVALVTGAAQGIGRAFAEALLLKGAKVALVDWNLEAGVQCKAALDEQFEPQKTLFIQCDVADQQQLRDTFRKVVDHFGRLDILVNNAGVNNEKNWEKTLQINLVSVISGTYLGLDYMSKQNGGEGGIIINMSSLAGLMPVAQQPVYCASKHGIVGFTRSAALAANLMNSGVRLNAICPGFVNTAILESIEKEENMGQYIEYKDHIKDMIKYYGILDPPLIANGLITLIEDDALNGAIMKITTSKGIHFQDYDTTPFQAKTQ
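20 nM HPGD preincubated 15 min at room temperature with compound in 50 mM Tris-HCl pH 8, 0.01% Tween 20. Started with 1 mM NAD+ and 30 uM prostaglandin E2; NADH fluorescence (360/450 nm) read 5 times over 30-s intervals, last minus first.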
PNC inhibitor = blocks assembly of the perinucleolar compartment. activity change (PNC), negative = inhibition, % at 10 µM. PC3M PTB-GFP, PNC prevalence imaging, 16 h; stronger effect = lower value. actives 3.1% (n = 140,000);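 active = readout at or below -70, meaning at least 70% loss of cells showing the perinucleolar compartment, a nuclear body marking cancer cells; inconclusive = readout between -30 and a set limit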;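 note: plate controls were DMSO wells for no effect and camptothecin positive control wells for full effect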
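Read-out is percentage of cells bearing a perinucleolar compartment, from automated 20x imaging of fixed, Hoechst-stained PC3M PTB-GFP cells. Cells were seeded 4 h, then exposed 16 h to compound (23 nl of library stock) in duplicate plates.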
ALOX12 inhib = inhibitors of human 12-lipoxygenase (ALOX12); P18054; purified 12-hLO, xylenol orange hydroperoxide absorbance; Potency, µM (top dose mostly 57.1 µM), inactives show at the top dose activity change, negative = inhibition, hits mostly inhibitors; actives 0.12% (n = 150,000); AID 1452; active = well fitted inhibition curve with a large enough effect; inconclusive = small, poorly fitted or top-dose-only effect; note: potency is the fitted concentration of half-maximal effect; nearly all actives have a fitted effect of over 55% in size
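Purified human 12hLO (150 nM final) was preincubated with compounds for 15 min at room temperature in 25 mM Hepes pH 7.0, 0.01% Triton X-100, then reacted with 40 uM arachidonic acid for 30 min. Hydroperoxide was detected with ferrous iron/xylenol orange.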
ALDH1A1 block = ALDH1A1 (human) enzyme inhibition; Purified ALDH1A1, NADH fluorescence, propionaldehyde substrate; Potency, µM (titrated, usually from 75.3 µM), inactives show at the highest dose activity, negative = inhibition, most hits filed as inhibitors; P00352; actives 7.3% (n = 220,000);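 note: potency is the fitted concentration of half-maximal effect; plate controls were no enzyme wells and a reference inhibitor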
Active calls of the source: *; [ ] = another dose, or the depositor's remark. Sampled rows, rich in hits. Any-hit rate of the full collection: about 10%. Unless noted, calls come from the whole dose curve; as a rule, active = well fitted inhibition curve with a large enough effect (not every such curve was filed as active); inconclusive = small, poorly fitted or top-dose-only effect, or another doubt; inactive = no such curve, though single readings can be large or run the other way. Unless noted, % is set by controls: 0 for no effect and ±100 for the full control effect.

How did O=C(Nc1cccc2ccccc12)c1nn(C23CC4CC(CC(C4)C2)C3)cc1[N+](=O)[O-] do in these assays?
LMNA splice mod: inconclusive; HPGD block: -15%; PNC inhibitor: 10; ALOX12 inhib: -5%; ALDH1A1 block: inconclusive

Results for COc1ccc(-c2nc(C3CCCCC3)no2)cc1OC ?
LMNA splice mod: 4%; HPGD block: inconclusive; PNC inhibitor: -26; ALOX12 inhib: -8%; ALDH1A1 block: 22µM*

Results for CC1=NOC(=O)/C1=C\c1ccc2c(c1)OCO2 ?
LMNA splice mod: -18%[46 µM]; ALDH1A1 block: 13µM*

How did Cc1ccccc1-n1c(=O)cc(N2CCCCCC2)[nH]c1=O do in these assays?
LMNA splice mod: -9%; HPGD block: -8%; PNC inhibitor: 19; ALOX12 inhib: 6%; ALDH1A1 block: -3%

What do the screens show for `O=C(NCc1ccco1)c1cccc(NS(=O)(=O)c2ccccc2F)c1`?
LMNA splice mod: 5%; HPGD block: -15%; PNC inhibitor: -10; ALOX12 inhib: 3%; ALDH1A1 block: 3.5µM*

What do the screens show for `COc1ccccc1C1C([N+](=O)[O-])=CC([N+](=O)[O-])=CN1C` (configuration not stated)?
LMNA splice mod: 3%; HPGD block: -10%; PNC inhibitor: inconclusive; ALOX12 inhib: -1%; ALDH1A1 block: 13µM*

Results for CC1(C(=O)CSc2n[nH]c(-c3ccccc3Cl)n2)CCC(=O)O1 (configuration not stated) ?
LMNA splice mod: 6%; HPGD block: -19%; PNC inhibitor: 151; ALOX12 inhib: -1%; ALDH1A1 block: inconclusive

How did O=C(O)c1cccc(SSc2cccc(C(=O)O)c2)c1 do in these assays?
HPGD block: 4.5µM*; ALOX12 inhib: -6%[11.4 µM]; ALDH1A1 block: -11%[13.5 µM]

Results for CCCCc1nn2c(=O)cc(COC(=O)c3cccc(NC(=O)CCc4ccccc4)c3)nc2s1 ?
LMNA splice mod: -13%[46 µM]

Results for CS(=O)(=O)Nc1ccc([N+](=O)[O-])cc1OC1CCCCC1 ?
HPGD block: -28%; ALOX12 inhib: -5%; ALDH1A1 block: 22µM*

What do the screens show for `COC(=O)c1ccc(-c2noc(CN(C)CCC3CCCCO3)n2)cc1` (configuration not stated)?
LMNA splice mod: inconclusive; ALDH1A1 block: 8.9µM*

How did S=c1[nH]nc(-c2ccccn2)n1/N=C/c1ccc(Br)s1 do in these assays?
LMNA splice mod: -12%; HPGD block: 7.9µM*; PNC inhibitor: 8; ALOX12 inhib: inconclusive; ALDH1A1 block: inconclusive

How did CC(=O)O[C@H]1CC[C@]2(C)C(=CC[C@H]3[C@H]4C[C@H]5O[C@]6(CC[C@H](C)CN6)[C@H](C)[C@@H]5[C@]4(C)CC[C@@H]32)C1 do in these assays?
HPGD block: -7%; ALOX12 inhib: 3%[11.4 µM]; ALDH1A1 block: -4%[13.5 µM]

What do the screens show for `CCCCOc1cccc(C(=O)NC(=S)Nc2cccc(C(F)(F)F)c2)c1`?
LMNA splice mod: -18%; HPGD block: -21%; PNC inhibitor: 14; ALOX12 inhib: -2%; ALDH1A1 block: 8.9µM*

What do the screens show for `COc1ccc(N2CCN(C(=O)c3sc4nc5n(c(=O)c4c3C)CCC5)CC2)cc1`?
LMNA splice mod: 7%[46 µM]

How did CCOC(=O)c1cccc(NC(=O)NC(C)c2c(-n3cccc3)sc3c2CCN(C)C3)c1 (configuration not stated) do in these assays?
LMNA splice mod: -9%[46 µM]

Results for COc1ccc2c(c1)CC(C(=O)NCCc1ccc(S(N)(=O)=O)cc1)CO2 (configuration not stated) ?
LMNA splice mod: -3%[46 µM]

How did CC(c1ccccc1)C1C(C#N)=C(N)SC(N)=C1C#N (configuration not stated) do in these assays?
LMNA splice mod: 2%; PNC inhibitor: 7; ALOX12 inhib: -21%; ALDH1A1 block: 20µM*

Results for COc1ccc(CNC(=O)c2ccc(C)o2)cc1 ?
LMNA splice mod: -10%; HPGD block: 3.5µM*; PNC inhibitor: -4; ALOX12 inhib: 2%; ALDH1A1 block: -9%

What do the screens show for `COCCNC(=O)c1onc(CSc2ccc(C(C)C)cc2)c1C(=O)O`?
LMNA splice mod: 3%[0.0737 µM]; HPGD block: 16µM*; PNC inhibitor: 21; ALOX12 inhib: 6%; ALDH1A1 block: 0%

How did Cc1nc(N2CCCCC2)sc1C(=O)c1ccc(Cl)c([N+](=O)[O-])c1 do in these assays?
LMNA splice mod: inconclusive; ALDH1A1 block: 7.9µM*

What do the screens show for `CCn1c(Cc2cccc3ccccc23)nnc1SCC(=O)Nc1nccs1`?
LMNA splice mod: -28%; HPGD block: -16%; PNC inhibitor: -100*; ALOX12 inhib: -2%; ALDH1A1 block: 0%

How did CCc1nnc(NS(=O)(=O)c2ccc(NC(=S)NC(=O)c3ccc(OC)c(OC)c3)cc2)s1 do in these assays?
LMNA splice mod: 3%; HPGD block: inconclusive; PNC inhibitor: inconclusive; ALOX12 inhib: inconclusive; ALDH1A1 block: 7.9µM*

What do the screens show for `Cc1ccsc1CN1CC(=O)N(c2c(C)cccc2C)C1=S`?
ALDH1A1 block: 6%

How did CC(C)(C)C(=O)CSc1nc2ccsc2c(=O)n1Cc1ccccc1Cl do in these assays?
LMNA splice mod: 18%[46 µM]

What do the screens show for `Cc1ccsc1/C=N/n1c(-c2cccnc2)n[nH]c1=S`?
LMNA splice mod: -21%; HPGD block: inconclusive; PNC inhibitor: inconclusive; ALOX12 inhib: -1%; ALDH1A1 block: inconclusive

What do the screens show for `COc1ccc(CNC(=O)COC(=O)/C=C/c2ccco2)cc1`?
LMNA splice mod: -18%[46 µM]; ALDH1A1 block: 25µM*

How did CC1(C)CC(=O)C=C(Nc2ccccn2)C1 do in these assays?
LMNA splice mod: -6%; HPGD block: -23%; PNC inhibitor: inconclusive; ALOX12 inhib: -3%; ALDH1A1 block: 8.9µM*

What do the screens show for `Brc1ccccc1OCCCCCN1CCOCC1`?
ALDH1A1 block: 11µM*

How did O=c1cc(N2CCNCC2)oc2c(-c3ccccc3)cccc12 do in these assays?
HPGD block: -13%; ALOX12 inhib: 2%[0.00818 µM]; ALDH1A1 block: -10%

How did CCC1CN(C(=O)Nc2ccccc2F)c2cc(C)ccc2O1 (configuration not stated) do in these assays?
LMNA splice mod: 2%[46 µM]
